# Values joined by “and” are separate entries in the source; they are usually repeats but may differ in a detail not shown here. Identical values can stand only once. The campaign covered roughly 480,000 compounds. About 740 (0.15%) were called active. Cut-off read from the data, not from the text of the source: active = activity change below about -30%; inconclusive = mostly about -25% to -30%; inactive = weaker than that. Shown is part of a subset that was picked to be rich in actives. Some structures have more than one record in an assay (separate samples or runs), and their calls can disagree.
# Target: L-lactate dehydrogenase A chain (Homo sapiens) (UniProt P00338)
# Experiment: qHTS assay for inhibitors of human lactate dehydrogenase;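 note: values are at about 110 or 230 µM; plate controls were DMSO wells for no effect and wells without enzyme for full effect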
# Settings: purified LDHA, NADH/diaphorase-resazurin fluorescence; stronger effect = lower value
# Excerpt: LDH is a key glycolytic enzyme that catalyzes the final step in the glycolytic pathway, reducing pyruvate to lactate and regenerating NAD+ equivalents necessary for continued glycolysis. LDHA has been linked to the carcinogenesis and malignancy in numerous forms of cancers and many other diseases. Consequently, both pharma and academia have invested in significant research efforts to identify small molecule therapeutics. Such attempts have been stalled or abandoned due to limited success in discovering potent and drug-like inhibitors that can be utilized to validate LDHA in vivo as a drug target, a necessary step toward advancing such a molecule towards the clinic Towards this goal we designed and performed a quantitative high-throughput screening (qHTS) campaign to discover novel compounds that are potent inhibitors of LDHA enzyme activity and cancer cell line growth.
# The assay was optimized to 1536-well plates. Briefly, 3 µL of human lactate dehydrogenase 5 (#A38558H, Meridian Life Science, Inc., Memphis, TN) in LDH assay buffer (200 mM Tris HCl pH 7.4, 100 microM EDTA and 0.01% Tween-20) was added to a black solid bottom 1536-well assay plate (Greiner Bio-One) using a BioRAPTR FRD dispenser (Beckman Coulter, Brea, CA). A 1536-well pintool dispenser outfitted with 20 nL pins (Wako Automation, San Diego, CA) was used to transfer 23 nL of DMSO-solubilized compound (both library and vehicle controls) to each 1536-well assay plate. Following compound transfer, 1 µL of substrate solution containing NADH and sodium pyruvate (Sigma-Aldrich, St. Louis, MO) in LDH assay buffer was dispensed via BioRAPTR FRD to initiate the reaction. Final concentrations in the 4 microL reaction volume were 2 nM LDHA enzyme, 0.06 mM NADH and 0.2 mM sodium pyruvate. Following a 5 minute incubation period at room temperature, 1 µL of detection reagent (C. kluyveri diaphorase (Sigma-Aldrich) and resazurin sodium salt (Sigma-Aldrich) in LDH assay buffer) was added to a total volume of 5 µL. Final concentrations of detection reagents were 0.133 mg/mL diaphorase and 37 µM resazurin. Plates were immediately transferred to a ViewLux microplate imager (PerkinElmer, Waltham, MA), and any resulting resorufin fluorescence was measured (ex540, em590 nm) at 0 and 20 minutes. Fluorescence was normalized using enzyme-free and DMSO-treated control wells on each plate.
row,Structure (SMILES),activity change
1,O=C(CCC1NC(=O)c2ccccc2NC1=O)NC1CCCC1 (centres undefined),-4.57% (inactive)
2,c1ccc(-c2nc(-c3ccc4c(c3)OCCCO4)cs2)nc1,5.7% (inactive)
3,COc1ccc(NC(=O)CN(C)C(=O)c2nc(-c3ccccc3)oc2C)cc1,7.53% (inactive)
4,CSc1ccc(Cl)c(C(=O)OCC(=O)N2CCNC2=O)c1,-5.09% (inactive)
5,O=C1C2C3C=CC(C3)C2C(=O)N1c1ccc(S(=O)(=O)Nc2nccs2)cc1 (centres undefined),-9.54% (inactive)
6,Cc1ccc(C)c(N2CCN(C(=O)CCS(=O)(=O)c3cccc4nsnc34)CC2)c1,0.345% (inactive)
7,Clc1cc(Cl)c(N/N=C/c2ccc(Br)cc2)c(Cl)c1,1.46% (inactive)
8,CCc1nc2nc(C)cc(Nc3ccc(F)c(Cl)c3)n2n1,-6.31% (inactive)
9,CCn1c(SCC(=O)NCC(F)(F)F)nnc1-c1ccncc1,-0.908% (inactive)
10,CCn1c(SCc2ccc(F)cc2Cl)nnc1-c1ccccn1,-9.31% (inactive)
11,Cc1c(CC(=O)NCCCN2CCOCC2)c(=O)oc2cc(O)ccc12,1.59% (inactive)
12,CCOc1ccccc1NC(=O)Cc1c(C)[nH]n(-c2nc(-c3ccccc3)cs2)c1=O,-42.8% (active)
13,COc1ccc(OCCOC(=O)c2nn(C)c(=O)c3ccccc23)cc1,0.361% (inactive)
14,Cc1cc(N2CCC(C)CC2)n2nc(-c3ccccc3)nc2n1,7.05% (inactive)
15,COc1cccc(-c2c(NC(=O)c3ccc(Cl)cc3)oc3ccccc3c2=O)c1,-5.8% (inactive)
16,CC(=O)c1ccc(S(=O)(=O)NCc2nnnn2-c2ccccc2)cc1,-5.01% (inactive)
17,COc1ccc(-c2nc(=N)sn2-c2ccccc2)cc1,-63.7% (active)
18,Cn1c(=O)n(C)c2cc(SCc3ccco3)c(NC(=O)c3ccc(C(C)(C)C)cc3)cc21,-5.57% (inactive)
19,Cc1ccc(N(CC(=O)N2CCN(C/C=C/c3ccccc3)CC2)S(C)(=O)=O)cc1,-0.0793% (inactive)
20,Cc1cc(C)c(/C=N/NC(=O)c2ccccc2)c(C)c1,4.2% (inactive)
21,CC1CCN(C(=O)C(C)n2cnc3c2c(=O)n(C)c(=O)n3C)CC1 (centres undefined),1.51% (inactive)
22,CC(N)c1cccc([N+](=O)[O-])c1 (centres undefined),8.12% (inactive)
23,CCCn1c(SC(C)C(=O)c2ccc(Cl)cc2)n[nH]c1=O (centres undefined),1.73% (inactive)
24,Cc1nc(-c2ccc(F)cc2)c(CC(=O)Nc2cc(S(=O)(=O)N3CCCCC3)ccc2C)s1,-0.452% (inactive)

row,Structure (SMILES),activity change
1,Cc1ccccc1CSc1nc(=O)c2c(n1C)NC(=O)CC2c1ccc(OCC(N)=O)cc1 (centres undefined),2.91% (inactive)
2,c1ccc(Oc2ncnc3scc(-c4ccc(-c5ccccc5)cc4)c23)cc1,2.38% (inactive)
3,O=C(O)C1CCN(c2ccc3nnc(C(F)(F)F)n3n2)CC1,-1.19% (inactive)
4,O=C(/C=C/c1cccc(Br)c1)c1ccc(O)c(CCCl)c1,0.183% (inactive)
5,COc1ccc(C(=O)Nc2oc3ccc(Cl)cc3c(=O)c2-c2ccc3c(c2)OCO3)cc1,-4.91% (inactive)
6,Cc1ccc(/C=C(/C#N)C(=O)c2ccsc2)cc1C,4.55% (inactive)
7,O=C(Cc1ccsc1)NCCc1ccccc1,-0.295% (inactive)
8,CC(C)(C)c1ccc(/C=N/NC(=O)c2ccccc2)cc1,12.2% (inactive)
9,CC(=O)c1ccccc1NC(=O)c1ccccc1Cc1ccccc1,-24.1% (inactive)
10,CCc1ccc(NC(=O)CSc2nccn2Cc2ccccc2OC)cc1,8.74% (inactive)
11,Cn1c(=O)c2c(ncn2CC(=O)Nc2cccc(F)c2)n(C)c1=O,0.764% (inactive)
12,O=C(O)CCC(=O)Nc1ccc2c(C(C(=O)O)N3CCN(c4ccccc4)CC3)c[nH]c2c1 (centres undefined),-5.22% (inactive)
13,CCCNC(=O)C(C)NC(=O)COc1ccccc1NC(C)=O (centres undefined),-1.76% (inactive)
14,N#C/C(=C/c1ccccc1)c1ccc(C(F)(F)F)cn1,-3.61% (inactive)
15,CCNC(=O)CN1CCN(C(C(=O)O)c2c[nH]c3ccc(OCc4ccccc4)cc23)CC1 (centres undefined),-6.48% (inactive)
16,COc1ccc(Oc2c(C)oc3cc(OCC(=O)N4CCC(C(N)=O)CC4)ccc3c2=O)cc1,-1.42% (inactive)
17,Oc1c(Cl)cc(Cl)c(Cl)c1Cc1c(O)c(Cl)cc(Cl)c1Cl,-106% (active)
18,Cc1cc(/C=C(/C#N)c2nc3ccccc3n2C)cc(C)c1O,-32.2% (active)
19,O=C(OCc1ncc(-c2ccccc2)o1)c1c(F)cccc1Cl,-4% (inactive)
20,Cc1nn(CC(=O)Nc2ccc3c(c2)nc2n3CCN(C)C2)c(=O)c2ccccc12,2.93% (inactive)
21,CCN(CC)S(=O)(=O)c1ccc(N2CCCC2)c(NS(=O)(=O)c2cccs2)c1,-11.2% (inactive)
22,Cc1cccc(N2CCN(Cc3ncc(-c4ccc(Cl)cc4)o3)CC2)c1,6.83% (inactive)
23,Cc1ccc(CN2C(=O)SC(Nc3ccccc3)C2=O)cc1 (centres undefined),-3.19% (inactive)
24,O=C(NN=Cc1ccccc1O)NN=Cc1ccccc1O,-72% (active)

row,Structure (SMILES),activity change
1,CC(C)CC(NC(=O)COc1ccc(Oc2ccccc2)cc1)C(=O)O (centres undefined),-0.172% (inactive)
2,CC1CCCN(CCOCCOc2ccccc2-c2ccccc2)C1 (centres undefined),-8.67% (inactive)
3,COc1cccc(CNC(C)C(=O)Nc2ccc(S(=O)(=O)N3CCCC3)cc2)c1 (centres undefined),-0.452% (inactive)
4,CCCNc1c(NS(=O)(=O)c2ccc(F)c(F)c2)c(=O)oc2ccccc12,0.151% (inactive)
5,CCCOc1ccc(N2C(=O)CC(N(CCc3ccc(S(N)(=O)=O)cc3)C(C)=O)C2=O)cc1 (centres undefined),-18% (inactive)
6,c1coc(CNc2ccc3c(c2)ncn3C2CCCCC2)c1,13.3% (inactive)
7,CN(C(=O)c1cnc(N2CCOCC2)c2ccccc12)C1CCCCC1,3.81% (inactive)
8,O=C(COc1ccccc1F)OCc1cc(=O)n2nc(C3CCCCC3)sc2n1,-0.186% (inactive) and -35% (active)
9,Fc1ccc(OCc2nn3c(CSc4ccccc4)nnc3s2)cc1,-2.81% (inactive)
10,CCOC(=O)C1=C(CN2CCN(C(=O)OC(C)(C)C)CC2)NC(=O)NC1c1ccccc1OCC (centres undefined),-21.6% (inactive)
11,O=C(Nc1ccc(N2CCOCC2)cc1)c1ccc2c(c1)S(=O)(=O)c1ccccc1C2=O,0.869% (inactive)
12,O=C(O)C(Br)Cc1ccc(Cl)cc1Cl (centres undefined),27.6% (inactive)
13,Cc1cccc(/C=C/C(=O)c2cccs2)c1,7.28% (inactive)
14,Cc1ccc(OCC(=O)OCc2cc(=O)n3nc(C4CC4)sc3n2)cc1,-4.61% (inactive)
15,CCCCCn1c(SCc2ccc(C)cc2)nc2c1c(=O)[nH]c(=O)n2C,-21.4% (inactive)
16,CN1CCN(CCC2(Cc3ccccc3)CCOC(C)(C)C2)CC1 (centres undefined),-4.19% (inactive)
17,CCN(CC)C(=O)c1ccc(CSC(F)F)o1,-3.64% (inactive)
18,O=C(N/N=C/c1ccccc1OCCOc1ccc([N+](=O)[O-])cc1)Nc1ccccc1,-7.59% (inactive)
19,O=[N+]([O-])c1cc(S(=O)(=O)Nc2ccc(Cl)cc2)ccc1N/N=C/c1ccccc1C(F)(F)F,3.88% (inactive)
20,O=C(O)c1c(Br)c(Br)c(Br)c(Br)c1C1c2ccc(O)cc2Oc2cc(O)ccc21,-47.5% (active)
21,CN(Cc1ccc(OC(F)F)cc1)C(=O)c1nn(Cc2ccccc2)c(=O)c2ccccc12,13.3% (inactive)
22,Fc1ccc(-n2c(Cc3ccccc3)nnc2SCc2ccc(Br)cc2)cc1,11.5% (inactive)
23,COc1ccc2oc(=O)c(S(=O)(=O)N3CCCCCC3)cc2c1,-6.37% (inactive)
24,c1ccc(Oc2ccc(CNc3ncccn3)cn2)cc1,-10.1% (inactive)

row,Structure (SMILES),activity change
1,O=C(NC1(C(F)(F)F)C(=O)Nc2c1c(=O)[nH]c(=O)n2Cc1ccco1)c1ccco1 (centres undefined),-33.9% (active)
2,CCCc1cc(=O)oc2cc(OC(C)C(=O)Nc3cccc(C(C)=O)c3)ccc12 (centres undefined),1.35% (inactive)
3,CCCn1c(N)c(-c2csc(Nc3ccc(F)cc3)n2)c(=O)n(C)c1=O,2.91% (inactive)
4,NC(N)=Nc1ccc(F)cc1,0.928% (inactive)
5,CC(C)(C)c1ccc(-c2nnc(SCC(=O)NC(=O)NC3CCCC3)n2Cc2ccco2)cc1,9.16% (inactive)
6,O=C(Cc1c[nH]c2ccccc12)Nc1cc(F)cc(F)c1,0.607% (inactive)
7,O=[N+]([O-])c1cc(S(=O)(=O)Nc2cccc(Cl)c2)ccc1N=Nc1c(O)[nH]c2ccccc12,-42.1% (active)
8,CCNC(=O)c1nnc(C(=O)Nc2cccc(Cl)c2)s1,6.18% (inactive)
9,CCCn1c(N2CCN(C(=O)c3cccc(OC)c3)CC2)nc2sc3c(c2c1=O)CCCC3,-1.23% (inactive)
10,Cc1[nH]c2ccccc2c1C(=O)C(C)Sc1ccc2c(c1)OCCCO2 (centres undefined),7.43% (inactive)
11,COCCCN(C)Cc1cccc(OC)c1,-1.41% (inactive)
12,Cc1ccc2oc(C(=O)Nc3ccccc3F)cc(=O)c2c1,7.9% (inactive)
13,CSc1nnc([C@H](CC(C)C)NC(=O)OC(C)(C)C)o1,-6.07% (inactive)
14,O=C(CCn1ccccc1=O)Nc1ccc(Cl)cc1Cl,11.9% (inactive)
15,CC(C)(C)n1nc(N)c2cc([N+](=O)[O-])ccc21,-0.323% (inactive)
16,COc1ccc(-c2c(C)c3cc(OS(=O)(=O)c4ccc(F)cc4)ccc3oc2=O)cc1OC,1.58% (inactive)
17,COC(=O)c1ccc(C2C(C#N)=C(N)Oc3c2ccc2ccccc32)cc1 (centres undefined),-5.14% (inactive)
18,CCc1nn2c(=O)cc(CN(CC)Cc3ccc(OC)cc3)nc2s1,0.31% (inactive)
19,O=C(NCc1nc(-c2ccc(Cl)cc2)no1)c1cc2ccccc2o1,0.842% (inactive)
20,O=S(=O)(Cc1nnnn1-c1ccccc1)c1ccccc1,0.923% (inactive) and -41.4% (active)
21,CCN(CC(=O)Nc1ccc(S(=O)(=O)N2CCCC2)cc1)CC(=O)Nc1cccc(OC)c1,-38.2% (active)
22,CC(=O)[C@@H]1SC(N)=C(C#N)[C@H]1c1cccs1,12.5% (inactive)
